# DT40 TDP1 CPT: DT40-hTDP1 cell growth loss with CPT; Potency, µM (series often up to 46.2 µM), most hits filed as inhibitors; 12% of 420,000 active; chicken DT40 Tdp1-/-;hTDP1 cells + 20 nM CPT, ATP luminescence, 48 h; AID 686979; also: nearly all actives have a fitted effect of over 55% in size
#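 Cell growth measured by CellTiter-Glo luminescence after a minimum 48 h, 37 C compound exposure with 20 nM CPT in Tdp1-knockout DT40 cells stably expressing hTDP1, seeded 400/well; qHTS titration format.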
# TDP1 inh: TDP1 (human) enzyme inhibition; recombinant TDP1, AlphaScreen DNA substrate cleavage; Potency, µM (highest dose often 130 µM), hits mostly inhibitors; 0.28% of 350,000 active; also: nearly all actives have a fitted effect of over 40% in size
# Target sequence (Q9NUW8 whole entry, looked up): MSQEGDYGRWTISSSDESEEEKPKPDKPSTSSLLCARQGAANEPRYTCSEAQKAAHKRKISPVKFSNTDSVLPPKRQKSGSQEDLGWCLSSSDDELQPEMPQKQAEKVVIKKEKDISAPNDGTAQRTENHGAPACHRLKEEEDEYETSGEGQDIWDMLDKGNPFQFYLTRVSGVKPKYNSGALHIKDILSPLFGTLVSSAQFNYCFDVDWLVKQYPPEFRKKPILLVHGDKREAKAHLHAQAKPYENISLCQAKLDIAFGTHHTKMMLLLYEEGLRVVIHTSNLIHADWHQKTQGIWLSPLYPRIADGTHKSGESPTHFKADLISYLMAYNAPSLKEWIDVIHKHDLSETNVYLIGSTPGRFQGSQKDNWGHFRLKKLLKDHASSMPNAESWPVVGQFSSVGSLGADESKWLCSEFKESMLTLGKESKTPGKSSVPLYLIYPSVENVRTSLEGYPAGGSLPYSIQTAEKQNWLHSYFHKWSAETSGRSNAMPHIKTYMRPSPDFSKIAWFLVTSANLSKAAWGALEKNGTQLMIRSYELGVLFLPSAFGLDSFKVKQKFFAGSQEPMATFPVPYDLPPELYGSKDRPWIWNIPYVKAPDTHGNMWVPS
#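 Signal: AlphaScreen proximity between streptavidin donor and anti-FITC acceptor beads on intact substrate. Reaction: Tdp1 1 nM, substrate 15 nM final, 5 min RT after 15 min compound preincubation.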
# HepG2 tox: kills HepG2 cells in TGF-b inhibitor counter-screen; HepG2 CAGA-GFP viability, ATP luminescence, 18 h; Potency, µM (titrated, usually from 46.1 µM), actives largely listed as cytotoxic; 0.76% of 410,000 active
#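 CellTiter-Glo luminescence gave cytotoxicity after 18 hours at 37 degrees C. The cells were HepG2 CAGA-GFP in 1% FBS DMEM, stimulated with 500 pg/mL TGF-beta after compound addition. %Activity was normalised to no-cell wells (complete cell-killing) and DMSO (no toxicity), and curves were fitted and classified.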
# TGFb inhibitor: blocks TGF-b signaling. 1.2% of 410,000 active. Potency, µM (top dose mostly 46.1 µM), usual class: inhibitors. HepG2 CAGA-GFP TGF-b/SMAD3 reporter, GFP fluorescence, 18 h; TGF-beta stimulated, 500 pg/mL final. AID 588855; also: nearly all actives have a fitted effect of over 65% in size
#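 Inhibition of TGF-beta-driven CAGA-GFP reporter expression in HEPG2 cells is measured by cellular GFP fluorescence after 18 h stimulation with 500 pg/mL recombinant TGF-beta in 1% FBS medium at 37 degrees C.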
# IL-1B inflam inh: inhibitors of inflammasome signaling (IL-1 beta secretion); THP-1 LPS/ATP IL-1B secretion, AlphaLISA, 16 h; stronger effect = lower value; activity change, % at 57.5 µM; 4.7% of 360,000 active; AID 743279; in the data active = activity change below about -50%; inconclusive = mostly about -30% to -49%
#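 Secreted IL-1B measured by AlphaLISA bead assay after 16 h compound exposure of THP-1 cells; compounds (final up to 57.5 uM) added 1 h before LPS (250 ng/mL) and ATP (1.25 mM) stimulation; lower signal means less secretion.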
# DT40 TDP1 no CPT: qHTS for Inhibitors of human tyrosyl-DNA phosphodiesterase 1 (TDP1): qHTS in cells in absence of CPT; Potency, µM (series often up to 46.2 µM), most hits filed as inhibitors; DT40 Tdp1-/- hTDP1 cells, no CPT, ATP luminescence, 48 h; AID 686978, 2013; 15% of 420,000 active; also: nearly all actives have a fitted effect of over 55% in size
#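 Chicken DT40 Tdp1-/- cells complemented with human TDP1, screened without camptothecin (DMSO vehicle only), 400 cells/well. Compounds pin-transferred, cells incubated at 37 °C for at least 48 hr. Growth read as ATP-dependent luminescence (CellTiter-Glo, 30 min at RT).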
# Hits are given with their value; . = inactive; ? = inconclusive; / = not tested or not shown; ! = not active in a repeat; [ ] = another dose, or the depositor's remark. In the library only some 19% were active in any assay of this set; here they are far more common. Unless noted, calls follow the shape of the dose curve; as a rule, active = well fitted curve in the direction sought with a large enough effect; inconclusive = small, poorly fitted or top-dose-only effect, or another doubt; inactive = no such curve, though single readings can be large; an effect the other way counts as inactive or inconclusive.
SMILES,DT40 TDP1 CPT,TDP1 inh,HepG2 tox,TGFb inhibitor,IL-1B inflam inh,DT40 TDP1 no CPT
CCOC(=O)c1c(NC(=O)C2COc3ccccc3O2)sc(C(C)=O)c1C (configuration not stated),7.31µM,.,.,?,.,6.51µM
Cc1ccc(C(=O)NCCc2cccc(Cl)c2)cc1[N+](=O)[O-],20.6µM,.,.,.,-56.5,20.6µM
Cc1c(CCOC(=O)CC23CC4CC(CC(C)(C4)C2)C3)sc[n+]1CC(=O)c1ccccc1,16µM,.,.,?,-81,16µM
CC(=O)NCCc1c[nH]c2ccc(OCc3ccccc3)cc12,.,/,.,.,.,.
CN(CCCNC(=O)CSc1cc(=O)n(C)c2ccc(Cl)cc12)Cc1ccccc1,?,.,.,.,-54,?
COc1ccc(NC(=O)CNC(=O)c2nn(-c3ccc(OC)c(Cl)c3)c(=O)c3ccccc23)c(OC)c1,?,/,.,.,.,16µM
CCCCn1cnc2c(SCc3ccccc3)nc(N)nc21,?,/,.,.,-50.4,?
CCN(CC1COc2ccccc2O1)C(=O)c1ccc(Cl)c(S(=O)(=O)N2CC(C)OC(C)C2)c1 (configuration not stated),7.3µM,.,.,.,.,4.6µM
CC1CCc2nc(NC(=O)CN3CCN(Cc4ccc5c(c4)OCO5)CC3)sc2C1 (configuration not stated),18.4µM,.,.,?,?,16.4µM
Cc1cccc(C)c1OCC(O)Cn1c2ccccc2c2ccccc21 (configuration not stated),?,.,.,?,.,20.6µM
CCC(C)C1NC(=O)C(CCNCS(=O)(=O)O)NC(=O)C(NC(=O)C(CCNCS(=O)(=O)O)NC(=O)C(NC(=O)C(CCNCS(=O)(=O)O)NC(=O)CCCCC(C)C)C(C)O)CCNC(=O)C(C(C)O)NC(=O)C(CCNCS(=O)(=O)O)NC(=O)C(CCNCS(=O)(=O)O)NC(=O)C(C(C)CC)NC1=O (configuration not stated),/,.,/,/,/,/
O=Cc1cc2ccccc2nc1SCc1ccc(Cl)cc1,1µM,.,.,.,.,1µM
Cc1ccc(S(=O)(=O)c2nc(S(=O)(=O)c3ccc(C)cc3)c(N3CCN(CCO)CC3)s2)cc1,23µM,.,.,.,-68,?
O=C(CS(=O)Cc1ccccc1Cl)Nc1ccccc1Cl (configuration not stated),.,.,.,.,.,.
COC(=O)C1=C(C)N(Cc2ccccc2)C(=S)N[C@H]1c1cccc(F)c1,?,/,.,?,.,.
O=C(CCl)N(Cc1ccccc1)c1ccccc1,5.2µM,.,13µM,13µM,-96,5.8µM
COc1ccccc1CNc1ncnc2ccc(-c3ccccc3CN(C)C)cc12,?,.,/,/,/,?
CCCCNC(=O)CCCn1c(=O)[nH]c2ccc(Br)cc2c1=O,.,.,.,.,.,.
Cc1ccc(/C=C/C(=O)c2c(C)cc(C)[nH]c2=O)cc1,8.91µM,.,.,.,-94.3,11.2µM
O=S(=O)(c1ccc(Br)cc1)c1nc(-c2ccco2)oc1SCc1ccccc1Cl,16µM,.,.,.,/,?
CCC#CCOCC(=S)Nc1ccccc1,/,.,/,/,/,/
COCCN(Cc1ccccc1)C(=O)Cc1ccc(OC)c(S(=O)(=O)N2CCOCC2)c1,.,.,.,.,.,?
Cc1ccc(-n2[nH]c(C)c(C=Nc3ccc(S(=O)(=O)Nc4nccs4)cc3)c2=O)cc1,/,.,/,/,/,/
Cc1onc(-c2ccccc2Cl)c1C(=O)Nc1ccc(N2CCOCC2)cc1,?,.,.,.,.,?
CCOC(=O)c1cc(-c2ccccc2)n(CC(=O)N2CCCC2)c1C,.,.,.,.,.,.
SMILES,DT40 TDP1 CPT,TDP1 inh,HepG2 tox,TGFb inhibitor,IL-1B inflam inh,DT40 TDP1 no CPT
COc1ccc(Oc2nc3c(C)cccn3c(=O)c2/C=C(\C#N)c2nc3ccccc3[nH]2)cc1,?,.,.,/,/,?
CCC(=O)NC(=S)NNC(=O)c1ccc(OC)cc1,29µM,.,.,.,.,22µM
CC1CCCN(c2ccc(C(=O)Nc3ccc4c(c3)OCO4)cc2[N+](=O)[O-])C1 (configuration not stated),?,.,.,.,-66,21µM
Cc1onc(-c2ccccc2)c1NC(=O)OC(C)c1cccnc1 (configuration not stated),.,/,.,.,.,?
Cc1cc(C(=O)N2CCCC(C)(C(=O)NS(=O)(=O)C3CC3)C2)n(C(C)(C)C)n1 (configuration not stated),8.2µM,/,.,.,.,5.2µM
O=C1c2ccccc2CN1CCSC(=S)N1CCOCC1,.,.,.,.,?,.
CCOc1ccccc1-c1nc(C(N)=O)c2[nH]c(=O)n(-c3ccc(F)cc3)c2n1,.,.,.,.,.,.
CCOc1ccc(NC(=O)C2=NN(c3ccccc3)C(=O)CC2)cc1S(=O)(=O)N1CCCCC1,?,.,.,.,.,?
CCOCCCNC(=O)C(c1ccccc1)N(Cc1ccc2c(c1)OCO2)C(=O)c1ccc(NC(C)=O)cc1 (configuration not stated),?,.,.,.,/,.
CCCCCCCCCCCCCC/C(C(=O)O)=C(\C)C(=O)O,/,.,/,/,/,/
CCOC(=O)c1ccc(NC(=O)c2nc(SC(C)C)ncc2Cl)cc1,16µM,.,.,.,/,16µM
CC(=O)Oc1ccc(/C=c2\sc3ncnn3c2=O)cc1,21µM,.,.,.,.,?
FC(F)(F)C(F)(F)C(F)(F)c1nc2nc(Cl)c(Cl)nc2[nH]1,?,/,.,.,.,16µM
CC1(C(=O)NCc2cccc(C(F)(F)F)c2)CCN1Cc1ccc(-c2ccccc2)o1 (configuration not stated),?,/,.,?,.,?
S=C(NCCN(C1CCCCC1)C1CCCC1)Nc1cccc(Cl)c1,?,/,.,?,/,16.4µM
CCn1c(=N)n(CC(=O)c2ccco2)c2ccccc21,13µM,.,.,.,.,?
COC(=O)CCCC1=CC2=C(c3ccccc3)C(=O)C(C)(OC(=O)C3CCCC3)C(=O)C2=CN1C1CCCC1 (configuration not stated),?,.[21 µM],.,.,.,16µM
CCc1ccc2occ(CC(=O)Nc3c(C(=O)c4ccccc4)oc4ccccc34)c2c1,.,.,.,.,/,?
CSCCC(NC(=O)c1cccc(C)c1)C(=O)Nc1sccc1C(N)=O (configuration not stated),?,.,.,.,.,?
Cc1cccc(NC(=O)c2ccc(N(C)C3CCCCC3)c([N+](=O)[O-])c2)n1,21µM,.,.,.,?,16µM
CC1CCN(c2nc(-c3ccc(Br)cc3)nc3ccccc23)CC1,?,.,.,?,/,?
O=C(CSc1ncc(-c2ccccc2)[nH]1)Nc1cccc(C(F)(F)F)c1,?,.,.,?,/,?
C=CCN(Cc1ccc(Br)s1)C(=O)c1ccc(OCc2c(C)noc2C)cc1,?,/,.,.,.,16µM
COc1ccc(-c2noc(CCC(=O)N3CCN(c4cccc(C(F)(F)F)c4)CC3)n2)cc1,?,.,.,?,?,23µM
Cc1nn(-c2ccc(F)cc2)c(-n2cccc2)c1C(=O)NCCc1ccc(Cl)cc1,/,.,.,?,/,/
COc1ccccc1CN(C)C(=O)c1ccc(S(=O)(=O)NCc2ccco2)cc1,?,.,.,.,.,.

# Compound activity deposited in PubChem BioAssay by National Center for Advancing Translational Sciences (NCATS).
